From PubChem BioAssay
Active and inactive are the calls of the source. Unless noted, the rule behind the calls is not given here.

How the values were obtained:
[1] = resazurin metabolic signal in HepG2 cells – cell-based, resazurin fluorescence, 24 h, PK04 Diversity Set, profiling panel (AID 1172); conditions: HepG2 viability, higher = more signal
[2] = budding yeast growth changes without added modifier – OD600, strain BY4716, 24 h, basal condition, primary screen (AID 1173); conditions: S. cerevisiae BY4716 growth, OD600, 24 h; higher = more signal, called active from +8 up or from −8 down
[3] = viability profiling in MM1S myeloma cells – cell-based, resazurin fluorescence, basal, 24 h, PK04 Diversity Set, profiling panel (AID 1174); conditions: higher = more signal, called active from +8 up or from −8 down;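 note: MM1S multiple myeloma cell line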
[4] = target: Dihydroorotate dehydrogenase (quinone), mitochondrial (Plasmodium falciparum (isolate 3D7)) (UniProt Q08210); test: inhibition of P. falciparum DHODH – biochemical, C-terminal His tag, absorbance 600 nm, primary screen (AID 1175); conditions: PfDHODH enzyme, DCIP absorbance 600 nm; higher = more signal, called active from +8 up or from −8 down;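 note: recombinant parasite enzyme with a five histidine tag at its C terminus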
[5] = inhibition of PAO1 biofilm formation – strain PAO1, LB-PBS medium, absorbance 600 nm, primary screen (AID 1176); conditions: P. aeruginosa PAO1 growth/biofilm, A600, 12 h; higher = more signal
[6] = growth modulation of vineyard yeast isolate – strain RM11-1a, OD600, basal, 24 h, primary screen (AID 1177);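 note: cultures grown under basal conditions with no added stressor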; conditions: S. cerevisiae RM11-1a growth, OD600, 24 h; higher = more signal, called active from +8 up or from −8 down
[7] = growth of efflux-deficient E. coli DRC39 – strain DRC39, OD650, 24 h, E. coli filamentation inducers, primary screen (AID 1178);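 note: growth measured as culture turbidity by optical density at 650 nm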; conditions: E. coli DRC39 acrAB, higher = more signal, called active from +8 up or from −8 down
[8] = growth of efflux-deficient E. coli DRC39 – strain DRC39, OD650, 48 h, E. coli filamentation inducers, primary screen (AID 1179);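 note: screen aims at cell division blockers that make cells filament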; conditions: E. coli DRC39 delta-acrAB growth, higher = more signal, called active from +8 up or from −8 down
[9] = viability profiling in RPMI8226 myeloma cells – cell-based, resazurin fluorescence, basal, 24 h, PK04 Diversity Set, profiling panel (AID 1180); conditions: higher = more signal;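 note: RPMI8826 multiple myeloma cell line at 5000 cells per well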
[10] = target: E3 ubiquitin-protein ligase XIAP (Homo sapiens) (UniProt P98170); test: small molecules binding XIAP protein – biophysical, small-molecule microarray, fluorescence 635 nm, primary screen (AID 1181); conditions: higher = more signal;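 note: score merges 667 nm emission and signal to noise over triplicate slides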
[11] = tested on: XIP peptide (Xip251-270) binding; test: XIP fragment 251-270 binding compounds – biochemical, small-molecule microarray, fluorescence 635/667 nm, 0.1 µg/mL protein, primary screen (AID 1182); conditions: fluorescent protein binding, 635 nm, higher = more signal, called active from +8 up or from −8 down
XIP peptide (Xip251-270) = test: compounds binding XIP fragment 251-270 – biochemical, small-molecule microarray, fluorescence 635/667 nm, 0.5 µg/mL protein, primary screen (AID 1183); conditions: fluorescence 635 nm, higher = more signal
[12] = blood-stage malaria parasite viability loss – strain 3D7, DAPI fluorescence, 100 nL, primary screen (AID 1184);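 note: parasites grown inside human red blood cells in medium with human serum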; conditions: P. falciparum 3D7 growth, 3 d, higher = more signal
[13] = target: Homeobox protein Hox-A13 (Mus musculus) (UniProt Q62424); test: disruptors of Hoxa13 oligonucleotide interaction – biochemical, fluorescence polarization, labeled oligonucleotide, primary screen (AID 1185); conditions: Hoxa13:DNA binding, 15 min, higher = more signal, called active from +8 up or from −8 down
[14] = blockers of DNA damage checkpoint Chk1 activation – imaging, HeLa, hydroxyurea, phospho-Chk1 antibody, percent positive cells, primary screen (AID 1186); conditions: hydroxyurea-induced phospho-Chk1 immunofluorescence imaging, higher = more signal
[15] = blockers of DNA damage checkpoint Chk1 activation – imaging, HeLa, hydroxyurea, phospho-Chk1 nuclear intensity, primary screen (AID 1187); conditions: hydroxyurea-induced phospho-Chk1 immunofluorescence imaging, higher = more signal

Chain of E3 ubiquitin-protein ligase XIAP (Homo sapiens) (P98170 whole entry, looked up, the tested form may be a part): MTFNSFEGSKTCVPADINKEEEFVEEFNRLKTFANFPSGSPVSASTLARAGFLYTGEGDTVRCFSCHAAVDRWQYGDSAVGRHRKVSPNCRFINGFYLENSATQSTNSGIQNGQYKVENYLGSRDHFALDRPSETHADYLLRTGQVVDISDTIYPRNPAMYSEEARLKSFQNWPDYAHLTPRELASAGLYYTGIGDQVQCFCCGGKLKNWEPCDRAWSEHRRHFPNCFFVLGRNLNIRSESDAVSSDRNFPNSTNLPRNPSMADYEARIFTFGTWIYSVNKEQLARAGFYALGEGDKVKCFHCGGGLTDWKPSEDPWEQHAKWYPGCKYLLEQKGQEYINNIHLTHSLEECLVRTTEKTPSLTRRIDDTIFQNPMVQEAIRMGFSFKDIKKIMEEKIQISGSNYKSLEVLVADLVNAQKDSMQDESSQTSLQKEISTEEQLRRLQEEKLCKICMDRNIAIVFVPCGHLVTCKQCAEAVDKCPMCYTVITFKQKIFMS
Chain of Homeobox protein Hox-A13 (Mus musculus) (Q62424 whole entry, looked up): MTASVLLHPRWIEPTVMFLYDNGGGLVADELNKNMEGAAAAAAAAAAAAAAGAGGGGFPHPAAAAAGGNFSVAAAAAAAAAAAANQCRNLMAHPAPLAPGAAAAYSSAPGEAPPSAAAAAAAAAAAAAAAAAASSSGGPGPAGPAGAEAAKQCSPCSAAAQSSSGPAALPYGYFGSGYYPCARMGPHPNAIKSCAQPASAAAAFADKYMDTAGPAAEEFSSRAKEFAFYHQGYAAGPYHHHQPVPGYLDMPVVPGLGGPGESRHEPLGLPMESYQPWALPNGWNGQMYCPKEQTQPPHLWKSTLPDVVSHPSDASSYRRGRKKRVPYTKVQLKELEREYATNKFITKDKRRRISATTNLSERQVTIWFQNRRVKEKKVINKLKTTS
Chain of Dihydroorotate dehydrogenase (quinone), mitochondrial (Plasmodium falciparum (isolate 3D7)) (Q08210 whole entry, looked up): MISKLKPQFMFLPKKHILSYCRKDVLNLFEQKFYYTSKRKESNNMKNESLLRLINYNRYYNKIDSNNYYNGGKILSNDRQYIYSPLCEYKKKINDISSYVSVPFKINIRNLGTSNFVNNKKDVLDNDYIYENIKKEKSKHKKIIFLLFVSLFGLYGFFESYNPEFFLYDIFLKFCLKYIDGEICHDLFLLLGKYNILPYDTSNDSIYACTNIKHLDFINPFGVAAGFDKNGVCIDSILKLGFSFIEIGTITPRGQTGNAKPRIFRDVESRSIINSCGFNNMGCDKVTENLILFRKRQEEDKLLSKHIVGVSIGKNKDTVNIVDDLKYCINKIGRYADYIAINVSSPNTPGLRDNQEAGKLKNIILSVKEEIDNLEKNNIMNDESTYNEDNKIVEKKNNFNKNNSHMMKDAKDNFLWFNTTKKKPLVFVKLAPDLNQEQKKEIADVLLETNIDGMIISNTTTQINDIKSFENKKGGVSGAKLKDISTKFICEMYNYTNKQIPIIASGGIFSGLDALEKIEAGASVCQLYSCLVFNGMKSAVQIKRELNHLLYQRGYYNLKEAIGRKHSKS

Row | SMILES | z-score [1] | z-score [2] | z-score [3] | composite z-score [4] | z-score [5] | z-score [6] | z-score [7] | z-score [8] | z-score [9] | composite z-score [10] | composite z-score [11] | composite z-score (XIP peptide (Xip251-270)) | z-score [12] | z-score [13] | z-score [14] | z-score [15]
1 | CC(C)C(=C=CC[C@H](O)c1ccccc1OCCO)C[C@H](O)c1ccccn1 | 0.644 | -0.669 (inactive) | 0.34 (inactive) | -3.95 (inactive) | 0.4 (inactive) | 0.398 (inactive) | 0.762 (inactive) | 0.577 (inactive) | 0.285 | -0.226 | 0.241 (inactive) | 0.0067 | -1.41 | -4.79 (inactive) | 0.293 (inactive) | 0.546 (inactive)
2 | CC(C)c1ccc(NN2C(C(O)c3ccc(N(C)C)cc3)C=CC3C(=O)N(c4ccccc4)C(=O)C32)cc1 (centres undefined) | 0.0387 | 0.254 (inactive) | -0.683 (inactive) | 0.421 (inactive) | 0.53 (inactive) | 0.25 (inactive) | -0.172 (inactive) | 0.766 (inactive) | 0.203 | 0.391 | -0.0313 (inactive) | 0.618 | -0.286 | -2.2 (inactive) | 0.148 (inactive) | -0.072 (inactive)
3 | COCCOC(=O)N1C(=O)[C@@]2(c3cc(C#CCNC(N)=O)ccc31)[C@H](c1ccc(OCCO)cc1)N1[C@H](c3ccccc3)[C@H](c3ccccc3)OC(=O)[C@H]1[C@@H]2C(=O)N1CCc2cc(OC)c(OC)cc2C1 | 0.358 | 2.29 (inactive) | 0.296 (inactive) | -0.597 (inactive) | 2.26 (inactive) | 3.21 (inactive) | 0.583 (inactive) | 0.582 (inactive) | 0.665 | -0.0999 | -0.254 (inactive) | 0.229 | -0.605 | 1.91 (inactive) | -0.102 (inactive) | 0.15 (inactive)
4 | O=C1C2C=CC(C(O)c3cccs3)N(Nc3ccccc3F)C2C(=O)N1c1ccccc1 (centres undefined) | 1.21 | -1.3 (inactive) | 0.982 (inactive) | 0.609 (inactive) | 0.574 (inactive) | -0.24 (inactive) | -0.0052 (inactive) | 1.05 (inactive) | 0.562 | 0.33 | -0.238 (inactive) | 0.111 | 0.669 | -4.17 (inactive) | -0.143 (inactive) | -0.299 (inactive)
5 | COCCOC(=O)N1C(=O)[C@@]2(c3cc(C#CCNC(N)=O)ccc31)[C@H](C(=O)N1CCc3cc(OC)c(OC)cc3C1)[C@H]1C(=O)O[C@H](c3ccccc3)[C@H](c3ccccc3)N1[C@@H]2c1ccc(OCCO)cc1 | 0.631 | 2.28 (inactive) | 0.761 (inactive) | -0.232 (inactive) | 1.92 (inactive) | 2.97 (inactive) | 0.987 (inactive) | 0.781 (inactive) | 0.856 | 0.122 | 0.034 (inactive) | 0.616 | -1.3 | 1.53 (inactive) | -0.184 (inactive) | -0.0927 (inactive)
6 | C=C(COC)C(=O)CC[C@H](OC(C)=O)c1cccc(OCCO)c1 | -1.32 | -0.764 (inactive) | -0.854 (inactive) | -0.859 (inactive) | -0.73 (inactive) | -0.496 (inactive) | -1.03 (inactive) | -0.639 (inactive) | -1.27 | 0.0346 | 0.623 (inactive) | -0.762 | -2.3 | -4.76 (inactive) | 0.305 (inactive) | -0.0656 (inactive)
7 | CN(C)CCCCCCNC(=O)[C@H]1C[C@H]2C(=O)N[C@@H](CCCCN)C(=O)N2[C@H]1c1ccc(O)cc1 | -0.807 | 0.293 (inactive) | -0.249 (inactive) | 1.31 (inactive) | 0.808 (inactive) | 0.0384 (inactive) | -0.108 (inactive) | 0.267 (inactive) | 0.263 | 2.64 | 5.07 (inactive) | 0.937 | -0.511 | -0.281 (inactive) | -0.111 (inactive) | 0.501 (inactive)
8 | CCCCCCc1nc(CCCc2cc3c(c(CCCCCC)n2)[Si](C(C)C)(C(C)C)OC3)cc2c1[Si](C(C)C)(C(C)C)OC2 | -0.0097 | -0.528 (inactive) | 0.129 (inactive) | -2.32 (inactive) | 0.374 (inactive) | 0.539 (inactive) | -0.214 (inactive) | -0.728 (inactive) | -0.655 | -0.0829 | -0.53 (inactive) | -0.442 | -2.33 | -5.85 (inactive) | 0.28 (inactive) | 0.382 (inactive)
9 | N#Cc1ccc(NN2C(C(O)c3ccc([N+](=O)[O-])cc3)C=CC3C(=O)N(c4ccccc4)C(=O)C32)cc1 (centres undefined) | -1.07 | -0.203 (inactive) | -0.55 (inactive) | -0.0079 (inactive) | 1.23 (inactive) | -0.487 (inactive) | -0.685 (inactive) | -0.418 (inactive) | -1.08 | -0.0391 | 0.311 (inactive) | 0.807 | 0.272 | -4.27 (inactive) | 0.446 (inactive) | 0.5 (inactive)
